Compound activity deposited in PubChem BioAssay by several laboratories.
Compounds with a hit are over-represented: about 0.5% of the library has one in this group of screens.
AddAB inh: growth inhibition of E. coli expressing H. pylori AddAB, primary screen, AddAB inhibitor project, absorbance; inhibition, % at 11.9 µM; 0.29% of 330,000 active; AID 435030, 2010; in the data active means inhibition above about 12%;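 further: 0% = vehicle wells of infected cells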
Tat export inh: E. coli Tat export inhibitors, primary screen, MC4100, TorA-mCherry reporter, fluorescence, single point; inhibition, % at 10 µM; 0.036% of 340,000 active;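 active means mean replicate inhibition at least 50% and at least half of replicates individually reaching 50%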;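 further: exported cargo escapes ClpAP degradation while cytoplasmic cargo is degraded and loses fluorescence; 0% = median of neutral control wells and 100% = median of NaSCN control wells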
phage Ecoli inh: growth loss of phage-infected E. coli, primary screen, RecBCD inhibitor project, absorbance, with phage, HTS; inhibition, % at 11.9 µM; 0.26% of 360,000 active; in the data active means inhibition above about 11%
E coli growth-1: E. coli V3065 growth inhibition, primary screen, counter-screen for AddAB inhibitor project, absorbance, OD600 | 0.27% of 330,000 active | 18 h | inhibition, % at 11.9 µM | AID 449728, 2010;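 active means inhibition above the campaign's mean inhibition across all tested compounds plus 3 SD, cut at about 9.9% in these data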;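 further: uninfected addAB+ strain grown without phage in ampicillin broth; 0% = DMSO wells and 100% = ciprofloxacin 0.95 µg/ml wells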
E coli growth-2: E. coli growth inhibition, primary screen, OD600 | Escherichia coli growth, 23 h; hits give low values | 0.21% of 330,000 active | OD600 absorbance (test concentration not listed);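 active means OD600 absorbance below the run mean of sample wells minus 3.6 SD, in any replicate, cut at about 0.56 in these data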
Starred values were filed as active, the others as inactive; ? = inconclusive; nt = no result given.

SMILES	AddAB inh	Tat export inh	phage Ecoli inh	E coli growth-1	E coli growth-2
COc1ccc(C(=O)N2CCOC2CNC(=O)C(=O)NCc2ccc3c(c2)OCO3)cc1 (stereo not drawn)	0	4	1	0	0.51*
CCc1cccc2c(C(=O)COC(=O)c3ccccc3)c[nH]c12	2	1	3	1	0.09*
CC(C)C[C@@H]1CN=C(N)N1C[C@@H]1CCCN1C[C@@H](C(C)C)N1C[C@@H](Cc2ccccc2)N(CCCC2CCCC2)C1=N	2	10	1	1	0.46*
O=c1c(O)c(-c2cc(O)c(O)c(O)c2)oc2cc(O)cc(O)c12	11	9	10	10*	nt
Cc1c2ccncc2cc2c1[nH]c1ccccc12	nt	4	4	nt	0.41*
O=C1c2ccccc2NC(c2ccc(-c3ccccc3F)o2)N1O (stereo not drawn)	10	-9	9	12*	0.65
NC(C(=O)NC1C(=O)N2C(C(=O)O)=C(Cl)CSC12)c1ccccc1 (stereo not drawn)	nt	nt	nt	nt	0.06*
CCn1cc(C(=O)O)c(=O)c2cnc(N3CCNCC3)nc21	102*	nt	nt	103*	nt
CCn1cc(C(=O)O)c(=O)c2cnc(N3CCN(C(=S)NC(=O)c4ccc(Cl)cc4)CC3)nc21	4	nt	nt	4	0.43*
O=[N+]([O-])c1nn(-c2ccccc2)n(O)c1=NC1CCN(Cc2ccccc2)CC1	8	4	5	10*	0.59
Cc1cc2nc3c(=O)[nH]c(=S)[nH]c3nc2cc1NC(=O)C(F)(F)F	7	-11	9	10*	0.66
Oc1c(Cl)cc(CN2CCOCC2)c2cccnc12	8	5	4	8	0.52*
Cc1ccc(NC(N)=Nc2nc(CSc3ccccn3)cc(=O)[nH]2)c(C)c1	nt	nt	nt	nt	0.71
OCCNc1nc(Nc2ccc(Br)cc2)nc2ccccc12	-2	nt	4	-1	0.4*
CCCCCN=C(N)NN=Cc1c[nH]c2ccc(OC)cc12	nt	nt	nt	nt	0.059*
Nc1nnnn1N=Cc1ccc(N2CCCCC2)c([N+](=O)[O-])c1	nt	nt	nt	nt	0.68
FC(F)(F)c1cc(C(F)(F)F)c2ccc(N3CCN(c4ccc(Cl)cc4)CC3)nc2n1	1	-8	1	1	0.75
C=C(C)C(=O)Nc1cccc(C2=NOC3(C2)CC(C(N)=O)N(C(=O)C2CCC(=O)N2)C3)c1 (stereo not drawn)	nt	nt	nt	nt	0.72
O=C(Nc1ccc(Cl)cc1)Nc1cc([N+](=O)[O-])ccc1F	3	-11	4	1	0.6
Cn1c(=O)c2c(ncn2CC(=O)NN=Cc2ccco2)n(C)c1=O	nt	nt	nt	nt	0.7
CCCCNC(=S)Nc1ccc(C(F)(F)F)cc1	11	0	10	11*	0.56
Cc1ccc(Cl)cc1NC(=O)CC(O)(C(F)(F)F)C(F)(F)F	12	16	8	11*	0.58
COc1ccc(C=NNC(=S)SCN2C(=O)C3CCC(C)(C2=O)C3(C)C)cc1 (stereo not drawn)	nt	nt	nt	nt	0.71
CCCCCCCCCCCCCCCC[n+]1cccc(C(=O)N(CC)CC)c1	-16	?	4	-4	0.43*
O=c1[nH]c(=O)n(C2OC(CO)C(O)C2O)cc1F (stereo not drawn)	nt	41	nt	nt	nt
SMILES	AddAB inh	Tat export inh	phage Ecoli inh	E coli growth-1	E coli growth-2
CCOC(=O)C1=C(C)NC(=O)NC1c1ccc([N+](=O)[O-])o1 (stereo not drawn)	-2	1	1	-2	0.69
NC1=NCC(Cc2ccc(O)cc2)N1CCCCC1CCCCC1 (stereo not drawn)	nt	nt	nt	nt	0.45*
CCc1ccc2[nH]c3nc(N/N=C/c4ccc(O)cc4O)nnc3c2c1	11	-20	8	11*	nt
COC1C=CO[C@@]2(C)Oc3c(C)c(O)c4c(O)c(c(C=NN5CCN(C6CCCC6)CC5)c(O)c4c3C2=O)NC(=O)C(C)=CC=CC(C)C(O)C(C)C(O)C(C)C(OC(C)=O)C1C (stereo partly drawn)	nt	nt	nt	nt	0.07*
COC(=O)c1ccc(NC(=O)Nc2ccc(F)cc2F)cc1	5	-1	7	0	0.71
CN1CCN(C(=O)/C=C/c2ccccc2)CC1	3	-5	3	1	0.69
COc1ccc(-c2sc3ccccc3c2-c2ccc(OCCN(C)C)cc2)cc1	2	1	3	-3	0.47*
Cc1nonc1C(=O)NN=Cc1ccc([N+](=O)[O-])o1	nt	nt	nt	nt	0.5*
CC(=O)OCC1OC(CC=NOC(C)c2cn(C(CO)Cc3ccccc3)nn2)C=CC1OC(C)=O (stereo not drawn)	nt	nt	nt	nt	0.67
CC(=CC(=O)OCCCCCCCCC(=O)O)CC1OCC(CC2OC2C(C)C(C)O)C(O)C1O (stereo not drawn)	nt	nt	nt	nt	0.12*
O=C(Nc1ccc(Cl)c(Cl)c1)Nc1ccon1	-1	2	5	1	0.54*
c1ccc2c(NCCCN3CCOCC3)c3ccccc3nc2c1	15*	nt	6	10*	0.63
CCCCCCCCCCCCCCCC[n+]1cccc2ccccc21	6	5	4	4	0.092*
COc1ccc(S(=O)(=O)Nc2ccc3c(c2)C(=O)N(C(C)CO)CC(C)C(CN(C)C(=O)Nc2c(C)noc2C)O3)cc1 (stereo not drawn)	nt	nt	nt	nt	0.71
CC=C(C)C(=O)NCCN1C2=NCC(Cc3ccc(O)cc3)N2CC1Cc1ccc(OC)cc1 (stereo not drawn)	nt	nt	nt	nt	0.7
O=C(CNc1ccc(F)cc1)NN=C1CCc2ccccc21	nt	nt	nt	nt	0.67
COc1c(N2CC3CCCNC3C2)c(F)cc2c(=O)c(C(=O)O)cn(C3CC3)c12 (stereo not drawn)	nt	nt	nt	nt	0.058*
O=C(CSc1cccc2cccnc12)NN=Cc1ccc(O)cc1	nt	nt	nt	nt	0.68
O=C(NN=Cc1ccc(Cl)cc1Cl)c1sccc1-n1cccc1	nt	nt	nt	nt	0.79
COc1ccc(C=NNS(=O)(=O)c2ccc(Br)cc2)cc1COc1ccccc1[N+](=O)[O-]	nt	nt	nt	nt	0.73
CN(C)c1ccc(O)c2c1CC1CC3C(N(C)C)C(=O)C(C(N)=O)=C(O)[C@]3(O)C(=O)C1=C2O (stereo partly drawn)	nt	nt	nt	nt	0.071*
Cc1cc(C(C#N)c2ccc(Cl)cc2)c(Cl)cc1NC(=O)c1cc(I)cc(I)c1O (stereo not drawn)	8	-9	5	11*	nt
CC1(C)SC2C(NC(=O)C(N)c3ccccc3)C(=O)N2C1C(=O)OC1OC(=O)c2ccccc21 (stereo not drawn)	nt	nt	nt	nt	0.68
O=C(/C=C/c1ccccc1Cl)c1ccc(O)cc1	1	9	-2	-1	0.61
C[C@]12CCC(=O)C=C1C(O)CC1C2C(O)C[C@@]2(C)C1CC[C@]2(O)C(=O)CO (stereo partly drawn)	nt	nt	nt	nt	0.72
COc1cccc(C=NNC(=O)c2ccc(OCc3cccc(Br)c3)cc2)c1	nt	nt	nt	nt	0.65
Cn1cccc1C=NNC(=O)CSc1nc2ccccc2[nH]1	nt	nt	nt	nt	0.65
